Experiment [1] deals with PRMT1 (protein arginine N-methyltransferase 1). Briefly: PRMT1 binders on small-molecule microarrays, primary screen, biochemical, small-molecule microarray, 635 nm fluorescence (AID 1088).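 Note: binding of Prmt1 protein to compounds spotted on small-molecule microarray slides.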 The note with it: small-molecule microarray binding, higher = more signal.
Experiment [2] is described as follows: yeast growth modulation, basal conditions, primary screen, YJM789 clinical isolate, OD600, 24 h (AID 1089).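 Note: growth of clinical yeast isolate S. cerevisiae YJM 789 seeded 1000 cells per well; test concentration not given here.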 The note with it: S. cerevisiae YJM789 growth, higher = more signal, called active from +8 up or from −8 down.
A short description of experiment [3]: fission yeast growth modulation, primary screen, strain 972, OD600, 24 h, no modulator (AID 1090).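 Note: basal condition with compound alone and no growth modifier present; test concentration not given here.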 To be noted: S. pombe 972 growth, higher = more signal, called active from +8 up or from −8 down.
Experiment [4] in a line: S. cerevisiae growth modulation with rapamycin, primary screen, strain BY4716, OD600, 96 h (AID 1091). Note: test concentration not given here. To be noted: higher = more signal, called active from +8 up or from −8 down.
Experiment [5] deals with Torsin-1A-interacting protein 2 (Homo sapiens) (UniProt Q8NFQ8). Briefly: LULL1 binders on small-molecule microarray, primary screen, cell lysate, human LULL1 lysate, 635/667 nm fluorescence (AID 1092).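 Note: probe is lysate of COS7 cells overexpressing human LULL1; score merges per-feature 667 nm fluorescence with signal-to-noise.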 The note with it: hLULL1 lysate binding, 635 nm fluorescence, higher = more signal.
Chain of Torsin-1A-interacting protein 2 (Homo sapiens) (Q8NFQ8 whole entry, looked up): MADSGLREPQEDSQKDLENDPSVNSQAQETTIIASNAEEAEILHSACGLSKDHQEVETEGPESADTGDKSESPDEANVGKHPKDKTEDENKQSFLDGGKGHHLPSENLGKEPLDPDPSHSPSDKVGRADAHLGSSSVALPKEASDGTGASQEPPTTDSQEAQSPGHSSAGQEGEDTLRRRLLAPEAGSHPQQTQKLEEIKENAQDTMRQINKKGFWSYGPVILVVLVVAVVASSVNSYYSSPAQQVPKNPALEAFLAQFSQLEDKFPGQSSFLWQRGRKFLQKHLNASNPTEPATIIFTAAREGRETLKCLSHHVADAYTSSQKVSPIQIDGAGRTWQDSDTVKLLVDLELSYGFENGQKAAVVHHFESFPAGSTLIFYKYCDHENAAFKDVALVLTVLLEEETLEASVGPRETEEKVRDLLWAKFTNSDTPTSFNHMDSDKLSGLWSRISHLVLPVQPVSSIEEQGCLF
A short description of experiment [6]: E. coli growth modulation, two-sided OD650, primary screen, E. coli filamentation project, strain DRC41, 24 h (AID 1093).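 Note: MC1000 strain lacking acrAB efflux and sulA so SOS filamentation is blocked; test concentration not given here.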 The note with it: OD650, 24 h, higher = more signal, called active from +8 up or from −8 down.
Experiment [7] in a line: small-molecule microarray binders of probe aLefty2, primary screen, biochemical, biotinylated probe, 635/667 nm fluorescence (AID 1094).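 Note: score merges spot fluorescence near 667 nm with spot signal-to-noise ratio.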 The note with it: higher = more signal.
Experiment [8] relates to Noggin (protein binding on small-molecule microarray). Nature of the experiment: Noggin binders on small-molecule microarray, primary screen, biochemical, 635/667 nm fluorescence (AID 1095).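 Note: score merges 667 nm feature fluorescence with signal to noise over triplicate slides.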 The note with it: 635 nm fluorescence, higher = more signal.
In experiment [9] the target is Neurogenic locus notch homolog protein 3 (Homo sapiens) (UniProt Q9UM47). Nature of the experiment: NOTCH3 binders on small-molecule microarray, primary screen, biochemical, 635/667 nm fluorescence (AID 1096). The note with it: NOTCH3 binding, 635 nm fluorescence, higher = more signal.
Chain of Neurogenic locus notch homolog protein 3 (Homo sapiens) (Q9UM47 whole entry, looked up): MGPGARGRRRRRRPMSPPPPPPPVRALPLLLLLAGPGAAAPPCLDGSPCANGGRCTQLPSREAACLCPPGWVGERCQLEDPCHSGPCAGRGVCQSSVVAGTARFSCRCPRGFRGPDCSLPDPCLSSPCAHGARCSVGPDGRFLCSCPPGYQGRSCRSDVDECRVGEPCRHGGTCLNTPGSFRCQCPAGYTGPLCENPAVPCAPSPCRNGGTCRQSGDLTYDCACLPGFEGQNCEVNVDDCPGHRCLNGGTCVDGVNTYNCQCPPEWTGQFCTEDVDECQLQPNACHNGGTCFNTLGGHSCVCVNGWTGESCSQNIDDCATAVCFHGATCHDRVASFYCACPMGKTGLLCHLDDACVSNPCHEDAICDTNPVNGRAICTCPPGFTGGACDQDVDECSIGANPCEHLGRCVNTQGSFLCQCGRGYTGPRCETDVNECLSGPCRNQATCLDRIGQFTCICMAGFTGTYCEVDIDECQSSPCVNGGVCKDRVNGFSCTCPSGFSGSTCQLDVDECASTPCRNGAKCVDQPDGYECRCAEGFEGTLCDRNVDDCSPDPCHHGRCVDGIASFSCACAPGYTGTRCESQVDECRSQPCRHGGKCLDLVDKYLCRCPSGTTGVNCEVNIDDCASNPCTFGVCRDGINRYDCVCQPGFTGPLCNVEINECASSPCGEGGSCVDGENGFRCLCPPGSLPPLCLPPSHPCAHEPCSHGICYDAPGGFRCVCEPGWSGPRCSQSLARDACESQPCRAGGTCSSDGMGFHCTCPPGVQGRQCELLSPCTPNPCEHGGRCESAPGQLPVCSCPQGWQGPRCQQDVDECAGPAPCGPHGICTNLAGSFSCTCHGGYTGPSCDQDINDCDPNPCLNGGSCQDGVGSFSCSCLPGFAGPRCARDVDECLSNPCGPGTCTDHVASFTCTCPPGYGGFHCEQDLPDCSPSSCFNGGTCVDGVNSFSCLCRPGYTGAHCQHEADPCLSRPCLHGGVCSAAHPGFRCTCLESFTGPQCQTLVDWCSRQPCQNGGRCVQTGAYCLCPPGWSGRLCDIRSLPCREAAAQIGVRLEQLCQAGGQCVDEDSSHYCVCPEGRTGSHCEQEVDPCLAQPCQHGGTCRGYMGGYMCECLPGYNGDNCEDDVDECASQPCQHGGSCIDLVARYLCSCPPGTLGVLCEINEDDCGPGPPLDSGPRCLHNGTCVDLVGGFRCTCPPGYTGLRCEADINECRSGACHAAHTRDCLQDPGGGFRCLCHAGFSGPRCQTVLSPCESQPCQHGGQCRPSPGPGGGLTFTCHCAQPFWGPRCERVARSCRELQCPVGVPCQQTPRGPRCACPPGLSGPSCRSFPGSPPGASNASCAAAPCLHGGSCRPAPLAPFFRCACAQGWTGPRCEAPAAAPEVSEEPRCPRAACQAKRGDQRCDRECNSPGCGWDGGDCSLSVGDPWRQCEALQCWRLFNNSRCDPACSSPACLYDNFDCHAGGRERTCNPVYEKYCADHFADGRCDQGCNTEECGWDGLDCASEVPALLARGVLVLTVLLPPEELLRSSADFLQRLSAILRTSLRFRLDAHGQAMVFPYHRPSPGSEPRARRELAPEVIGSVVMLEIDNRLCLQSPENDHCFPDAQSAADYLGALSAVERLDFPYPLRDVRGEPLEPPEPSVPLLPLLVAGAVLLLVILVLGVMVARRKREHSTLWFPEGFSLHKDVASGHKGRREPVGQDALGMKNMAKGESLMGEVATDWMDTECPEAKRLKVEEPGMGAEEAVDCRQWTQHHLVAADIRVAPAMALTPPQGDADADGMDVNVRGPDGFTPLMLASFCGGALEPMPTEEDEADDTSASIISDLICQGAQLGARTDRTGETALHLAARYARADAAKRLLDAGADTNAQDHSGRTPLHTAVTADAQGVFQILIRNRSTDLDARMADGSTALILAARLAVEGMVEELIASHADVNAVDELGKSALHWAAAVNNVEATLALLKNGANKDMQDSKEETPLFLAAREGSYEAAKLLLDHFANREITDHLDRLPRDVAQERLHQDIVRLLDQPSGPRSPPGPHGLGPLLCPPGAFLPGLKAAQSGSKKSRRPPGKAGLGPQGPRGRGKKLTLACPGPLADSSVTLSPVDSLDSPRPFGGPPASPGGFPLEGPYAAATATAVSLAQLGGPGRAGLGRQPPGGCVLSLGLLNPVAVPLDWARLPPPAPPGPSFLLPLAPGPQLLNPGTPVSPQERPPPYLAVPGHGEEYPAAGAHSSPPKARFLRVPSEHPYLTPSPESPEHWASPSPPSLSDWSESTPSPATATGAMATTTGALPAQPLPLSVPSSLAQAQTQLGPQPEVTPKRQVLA
The nature of experiment [10]: small-molecule microarray binders of probe aEGFR, primary screen, biochemical, biotinylated probe, 635/667 nm fluorescence (AID 1097).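 Note: probe is a biotinylated anti-EGFR antibody binding compounds printed on slides; score combines fluorescence near 667 nm and signal to noise of each spot.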 To be noted: higher = more signal.
Experiment [11] deals with Plasmodium falciparum Sir2 (PF13_0152, Sir2A). Briefly: pfSir2 binders on small-molecule microarrays, primary screen, biochemical, small-molecule microarray, 635 nm fluorescence (AID 1098).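 Note: score merges spot fluorescence intensity with its signal-to-noise ratio.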 The note with it: small-molecule microarray binding, fluorescence 635 nm; higher = more signal.
Experiment [12] is described as follows: small-molecule microarray binders of probe aDKK1, primary screen, biochemical, biotinylated probe, 635/667 nm fluorescence (AID 1099).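 Note: score merges 667nm spot fluorescence with signal to noise across triplicate slides; reference of the scale not given here.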 To be noted: higher = more signal.
Experiment [13] is described as follows: small-molecule microarray binders of probe aCHRDL2, primary screen, biochemical, biotinylated probe, 635/667 nm fluorescence (AID 1100). The note with it: higher = more signal.
The nature of experiment [14]: splicing luciferase reporter signal modulators, primary screen, spliceosome inhibition project, cell-based, HEK293, splice +/- reporter (AID 1101).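 Note: HEK293 cells carrying a splicing-competent luciferase reporter gene; test concentration not given here.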 The note with it: luminescence, 24 h, higher = more signal, called active from +8 up or from −8 down.
Experiment [15] addresses Fibroblast growth factor 10 (Homo sapiens) (UniProt O15520). Briefly: FGF10 binders on small-molecule microarrays, primary screen, biochemical, small-molecule microarray, 635 nm fluorescence (AID 1102). To be noted: FGF10 binding, fluorescence 635 nm, higher = more signal.
For experiment [16], the system named is glycogen synthase kinase-3 (GSK3A per assay name; protocol says GSK3B). Nature of the experiment: GSK3 binders on small-molecule microarrays, primary screen, biochemical, small-molecule microarray, 635 nm fluorescence, GSK3A (AID 1103). Note: the record names both GSK3A and GSK3B. To be noted: small-molecule microarray binding, fluorescence 635 nm; higher = more signal.
Experiment [17] deals with Epidermal growth factor receptor (Homo sapiens) (UniProt P00533). Nature of the experiment: EGFR binders on small-molecule microarrays, primary screen, biochemical, small-molecule microarray, 635 nm fluorescence (AID 1104).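 Note: score merges 667 nm emission intensity with spot signal to noise over triplicate slides.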 The note with it: EGFR binding, higher = more signal.
Chain of Epidermal growth factor receptor (Homo sapiens) (P00533 whole entry, looked up): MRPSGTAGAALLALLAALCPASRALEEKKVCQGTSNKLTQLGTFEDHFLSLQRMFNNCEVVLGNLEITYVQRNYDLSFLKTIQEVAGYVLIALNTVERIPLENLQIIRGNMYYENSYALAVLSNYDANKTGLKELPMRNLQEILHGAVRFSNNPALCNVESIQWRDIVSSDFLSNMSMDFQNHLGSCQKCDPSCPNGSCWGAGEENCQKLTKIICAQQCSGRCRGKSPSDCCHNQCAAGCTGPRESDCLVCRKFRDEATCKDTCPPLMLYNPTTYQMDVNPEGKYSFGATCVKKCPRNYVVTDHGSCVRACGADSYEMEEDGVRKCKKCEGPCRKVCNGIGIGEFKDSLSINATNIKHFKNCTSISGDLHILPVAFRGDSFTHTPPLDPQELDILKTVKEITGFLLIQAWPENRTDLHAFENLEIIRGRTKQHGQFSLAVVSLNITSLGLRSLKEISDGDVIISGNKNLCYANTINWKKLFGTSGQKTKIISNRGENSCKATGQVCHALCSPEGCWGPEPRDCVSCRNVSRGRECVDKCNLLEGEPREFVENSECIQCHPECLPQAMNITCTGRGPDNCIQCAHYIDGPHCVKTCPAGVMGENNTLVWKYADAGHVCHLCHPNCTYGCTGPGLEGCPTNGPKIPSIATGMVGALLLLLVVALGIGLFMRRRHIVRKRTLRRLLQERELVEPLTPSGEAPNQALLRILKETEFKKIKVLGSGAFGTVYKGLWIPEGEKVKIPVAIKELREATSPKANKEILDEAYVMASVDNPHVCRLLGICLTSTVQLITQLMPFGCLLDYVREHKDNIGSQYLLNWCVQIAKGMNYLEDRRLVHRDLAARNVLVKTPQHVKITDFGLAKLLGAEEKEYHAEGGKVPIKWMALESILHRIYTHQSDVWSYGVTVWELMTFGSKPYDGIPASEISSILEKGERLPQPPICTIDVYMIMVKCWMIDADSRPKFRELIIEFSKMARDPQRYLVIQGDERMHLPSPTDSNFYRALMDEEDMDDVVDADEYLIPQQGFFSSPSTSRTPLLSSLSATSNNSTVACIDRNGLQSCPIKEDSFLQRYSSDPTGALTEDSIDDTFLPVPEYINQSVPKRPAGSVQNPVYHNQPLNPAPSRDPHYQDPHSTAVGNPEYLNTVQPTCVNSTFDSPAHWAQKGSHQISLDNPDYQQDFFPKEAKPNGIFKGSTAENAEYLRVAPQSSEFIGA
Experiment [18] concerns the target Follistatin-related protein 3 (Homo sapiens) (UniProt O95633). Briefly: FSTL3 binders on small-molecule microarrays, primary screen, biochemical, small-molecule microarray, 635 nm fluorescence (AID 1105).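 Note: score merges emission near 667 nm and signal to noise per printed spot across three slides.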 To be noted: FSTL3 binding, higher = more signal.
Experiment [19] has as its target Dickkopf-related protein 1 (Homo sapiens) (UniProt O94907). Nature of the experiment: DKK1 binders on small-molecule microarrays, primary screen, biochemical, small-molecule microarray, 635 nm fluorescence scan (AID 1106).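 Note: score merges emission near 667 nm with signal to noise over three replicate slides.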 To be noted: DKK1 binding, higher = more signal.
Experiment [20] deals with Inhibin beta A chain (activin A). Briefly: INHBA (activin A) binders on microarrays, primary screen, biochemical, small-molecule microarray, 635 nm fluorescence scan (AID 1107).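 Note: mouse activin A protein probed at 4.33 µg/mL on printed slides; score merges bound-protein fluorescence near 667 nm with spot signal-to-noise.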 The note with it: small-molecule microarray binding, higher = more signal.

Activity calls are given as the source filed them.

Chain of Follistatin-related protein 3 (Homo sapiens) (O95633 whole entry, looked up): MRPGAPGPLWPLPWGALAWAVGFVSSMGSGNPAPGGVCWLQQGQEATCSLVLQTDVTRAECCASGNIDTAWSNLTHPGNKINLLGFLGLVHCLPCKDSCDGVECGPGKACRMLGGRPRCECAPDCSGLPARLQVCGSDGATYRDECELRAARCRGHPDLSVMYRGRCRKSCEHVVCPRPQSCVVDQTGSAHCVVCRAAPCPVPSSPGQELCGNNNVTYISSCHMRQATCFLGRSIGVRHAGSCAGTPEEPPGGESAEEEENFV
Chain of Dickkopf-related protein 1 (Homo sapiens) (O94907 whole entry, looked up): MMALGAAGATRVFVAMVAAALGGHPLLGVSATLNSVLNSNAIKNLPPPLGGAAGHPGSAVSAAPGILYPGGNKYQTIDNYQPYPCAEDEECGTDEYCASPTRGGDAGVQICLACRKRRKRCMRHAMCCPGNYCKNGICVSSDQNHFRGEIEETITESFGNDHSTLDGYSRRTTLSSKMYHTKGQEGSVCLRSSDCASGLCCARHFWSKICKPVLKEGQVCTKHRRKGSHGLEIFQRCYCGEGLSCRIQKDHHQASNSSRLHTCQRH
Chain of Fibroblast growth factor 10 (Homo sapiens) (O15520 whole entry, looked up): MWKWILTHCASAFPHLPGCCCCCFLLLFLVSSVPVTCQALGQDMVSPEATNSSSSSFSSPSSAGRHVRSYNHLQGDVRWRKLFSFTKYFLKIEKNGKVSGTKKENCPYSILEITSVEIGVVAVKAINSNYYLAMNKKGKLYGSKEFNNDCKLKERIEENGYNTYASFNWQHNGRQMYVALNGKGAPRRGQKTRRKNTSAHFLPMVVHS

`O=C1C2C=CC(C(O)c3ccc(-c4ccccc4)s3)N(Nc3ccccc3F)C2C(=O)N1c1ccccc1` (stereo not given): the composite z-score in [1] was 1.33; in [5], 2.85; in experiment [7], 0.207; in experiment [8], -0.243; in experiment [9], 1.02; in experiment [10], 0.232. Also, the composite z-score in experiment [11] was 0.913; in experiment [12], 1.22; in experiment [13] it was 1.27; in experiment [15], 0.772; in experiment [16], 0.806; in experiment [17], 0.247. The composite z-score in [18] is 0.817; in experiment [19] it was 0.0154; in experiment [20] it was 0.948. The z-score was 0.264 (inactive) in experiment [2]; 0.167 (inactive) in experiment [3]; 1.58 (inactive) in experiment [4]; -1.82 (inactive) in experiment [6]; 0.25 (inactive) in [14].

On to `COCCOC(=O)N1C(=O)[C@@]2(c3cc(C#CCC(C(=O)OC)C(=O)OC)ccc31)[C@H](c1ccc(OCCO)cc1)N1[C@H](c3ccccc3)[C@H](c3ccccc3)OC(=O)[C@H]1[C@@H]2C(=O)NC[C@H](O)c1ccccc1`, for which the composite z-score in experiment [1] is 1.53; in [5], 3.51; in experiment [7], -0.426; in experiment [8], 1.46; in experiment [9], 1.08; in [10], -0.0389. Besides, the composite z-score in experiment [11] is 1.52; in experiment [12], -0.405; in [13], -0.189; in experiment [15] it was 1.5; in experiment [16], 1.3; in [17] it was 0.586. Moreover, the values for the composite z-score in experiment [18], in experiment [19] and in experiment [20] were 1.29, 0.356 and 0.094, respectively. For the same compound, the z-score was 2.11 (inactive) in experiment [2]; 1.7 (inactive) in [3]; 7.38 (inactive) in experiment [4]; 0.0053 (inactive) in [6]; 0.0782 (inactive) in experiment [14].

With `O=C1C[C@@](C(=O)O)(c2ccc([N+](=O)[O-])cc2)[C@@H](c2ccc(CO)cc2I)N1C1CCCCC1`, the composite z-score is 0.222 in [1]; 2.54 in [5]; 0.0539 in experiment [7]; 0.373 in [8]; 1.06 in experiment [9]; -0.0828 in experiment [10]. In addition, the composite z-score was 1.24 in [11]; -0.162 in experiment [12]; 0.862 in experiment [13]; 1.27 in experiment [15]; -0.428 in [16]; 0.126 in [17]. The composite z-score in [18] is 0.596; in experiment [19] it was -0.605; in experiment [20], 0.775. Also, the z-score in [2] is -1.09 (inactive); in experiment [3], -6.54 (inactive); in [4], 0.173 (inactive); in experiment [6], 2.15 (inactive); in experiment [14], -2.72 (inactive).

On to `O=C1OCCC/C=C\[C@H]2OC34C=CCN(CCN5CCOCC5)C(=O)[C@H]3N(CCO)C(=O)[C@@H]4C12` (stereo not given in full), for which the composite z-score in [1] was -0.833; in experiment [5] it was -0.534; in experiment [7], -0.18; in experiment [8], -0.915; in experiment [9], -1.23; in experiment [10], -0.244. The composite z-score was 1.66 in experiment [11]; -0.214 in experiment [12]; 0.0583 in experiment [13]; -0.506 in [15]; -0.707 in experiment [16]; -0.676 in [17]. For the same compound, the composite z-score in experiment [18] was -1.14; in experiment [19], -0.507; in experiment [20] it was -0.68. Also, the z-score is 0.14 (inactive) in experiment [2]; 0.774 (inactive) in [3]; -0.131 (inactive) in [4]; 1 (inactive) in experiment [6]; -1.15 (inactive) in experiment [14].

`C=CC[C@@]1(C(=O)OC)N=C(c2ccc(OCCCO)cc2)O[C@@H]1c1ccccc1CN=[N+]=[N-]`: the composite z-score in [1] was 1.3; in experiment [5], 1.41; in experiment [7], 0.0427; in experiment [8], 0.744; in experiment [9], -0.159; in experiment [10], -0.0531. The composite z-score in experiment [11] is 1.55; in experiment [12], -0.0877; in experiment [13], 0.892; in experiment [15], -0.216; in experiment [16], -0.215; in [17], -0.328. Besides, the composite z-score was 0.201 in [18], -0.231 in experiment [19] and 1.15 in [20]. For the same compound, the z-score was -3.29 (inactive) in experiment [2]; -4.42 (inactive) in [3]; 6.32 (inactive) in experiment [4]; 1.21 (inactive) in experiment [6]; -1.54 (inactive) in [14].

(Values after PubChem BioAssay.)
